The text below walks through data of PubChem BioAssay (NCI).

Compounds without any hit were thinned out: in the full panel of roughly 83,000, 20% have a hit.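 The endpoint reported here, percent growth, reads 100 for growth as untreated, 0 for no net growth and -100 for all cells dead.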 Unmarked numbers belong to inactive results. Activity calls are given as the source filed them.

The test has as its system OVCAR-8 ovarian. The test is described as follows: NCI-60 one-dose screen, 48 h (100 = growth as untreated, 0 = no growth, -100 = all killed). To be noted: 10 µM unless noted. Here is the method:
Growth inhibition of the OVCAR-8 human tumor cell line is measured as a screen for anti-cancer activity. Cells are grown in 96 well plates and exposed to the test compound for 48 hours. Compounds are tested at a single concentration, which is 10^-5 M for most compounds. The reported endpoint is percent growth (GI% or GIPRCNT), where numbers from 0 - 100% represent growth inhibition, and numbers from -100% - 0 represent cell death. For example, a value of 40 represents 60% growth inhibition. A value of 0 means no net growth occurred over the course of the experiment. A value of -40 indicates 40% of cells at the beginning of the experiment died by the end of the experiment. A value of -100 means all cells are dead at the end of the experiment.
NCI-60 Human Tumor Cell Lines Screen was performed using the standard one-dose NCI protocol, which is described in more detail at https://dtp.cancer.gov/discovery_development/nci-60/default.htm.
Compounds with GIPRCNT values below 10 were considered active. Activity score was based on GIPRCNT using the following formula: […]
Score is 0 for GIPRCNT values of 100 or above, 50 for GIPRCNT values of 0, and 100 for GIPRCNT values of -100.
As to `O=S(=O)(NCCCNc1nccc(-c2[nH]c(-c3ccccc3)nc2-c2ccc(Cl)c(O)c2)n1)c1cccc2ccccc12`, the growth was 27.1%. The result for `Nc1nc(Nc2ccccc2SSc2ccccc2Nc2nc(N)nc(-c3ccc4ccccc4c3)n2)nc(-c2ccc3ccccc3c2)n1` reads 84.4%; that for `Cc1ccc(NC(=S)NNC(=S)Nc2ccc(C)cc2)cc1`, 105%. The result for `CNC1CCc2c(sc(NC(=O)c3ccc(C(C)(C)C)cc3)c2C(N)=O)C1` (stereo not given) reads 74.6%; that for `Cc1c(F)cc(C(N)=O)cc1NCC(=O)Nc1ccc([N+](=O)[O-])cc1`, 99.8%; that for `CCc1nn2c(C)cc(C)nc2c1Cc1ccc(/C=C/CN2CCN(CCOCCOCCN3CCN(C/C=C/c4ccc(Cc5c(CC)nn6c(C)cc(C)nc56)cc4)CC3)CC2)cc1`, 19.1%. The result for `CCNC(=O)N1CCc2cc(OC)c(OCCc3ccc(OC)cc3)cc2C1c1ccc([N+](=O)[O-])cc1C` (stereo not given) reads 29.1%; that for `O=C1/C(=C/C=C/c2ccco2)SC(=S)N1C1CCCCC1`, 97.4%. Take `c1cc(-c2nc3ccc4[nH]ncc4c3c3c2CCCC3)[nH]n1`: the growth is 70.2%.

Take `COc1cc(C2N=C(NNc3ccccc3)NC(C)=C2C(C)=O)ccc1O` (stereo not given): the growth was 94.2%. The result for `COc1cc2nc(Cl)nc(Nc3cccc(C4=Nc5c(N)nc(N)nc5NC(c5ccc6c(c5)OCO6)C4)c3)c2cc1OC` (stereo not given) reads 68.2%. The result for `O=C(O)c1cn(C2CC2)c2cc(N3CCN(C(=O)CN4C(=O)CSC4=O)CC3)c(F)cc2c1=O` reads 105%. The result for `N#Cc1cccc(/C(N)=N/C(N)=N/c2nc3ccccc3s2)c1` reads 35%; that for `CC[C@]12C=CCN3CC[C@@]4(c5cc(NC(=O)COc6cc(O)c7c(=O)cc(-c8ccccc8)oc7c6)c(OC)cc5N(C)[C@H]4[C@@](O)(C(=O)OC)[C@@H]1OC(C)=O)[C@@H]32`, -17.7% (active); that for `O=C1Nc2ccccc2/C1=C/c1ccc(COCC2CO2)n1-c1ccc(O)cc1` (stereo not given), 101%. `O=C(CSc1nnc(-c2ccc(Cl)cc2)n1-c1ccccc1)Nc1cccc(Cl)c1`: the growth is 62.4%. Next, `COc1cc(-c2nn(C(C)(C)C)cc2-c2ccnc(NCCCNS(=O)(=O)c3cccc(F)c3)n2)ccc1Cl`: 89.3%; `CCO/C=N/C1=C(C#N)C(c2ccc(Cl)cc2)c2sc3c(CC)cccc3c2O1` (stereo not given): 28.5%. The result for `CC(=O)N1N=C(c2cccc(-n3cccc3)c2)CC1c1cccc(F)c1` (stereo not given) reads 98.2%.

`NC(N)=Nc1ccc(Oc2cccc(NC(N)=Nc3ccc(Cl)c(C(F)(F)F)c3)c2)cn1`: the growth was 53.5%. Take `CN1CCN(c2ccc(/C=N/n3cnc4oc(-c5ccccc5)cc4c3=N)cc2)CC1`: the growth was 96.1%. `CC1(C)CC[C@]2(C(=O)O)CC[C@]3(C)C(=CC[C@@H]4[C@@]5(C)CC/C(=N\OCCC#N)C(C)(C)[C@@H]5CC[C@]43C)[C@@H]2C1`: the growth was 109%. Next, `COc1ccc(NC2=C(Cl)C(=O)c3nc(C)ccc3C2=O)cc1OC`: 92.6%; `CCCSc1nc(Nc2ccc(/C(C)=N\NC(N)=S)cc2)c(C#N)c(-c2ccccc2)n1`: 56%.

Regarding `O=C1CCCC2=C1C(c1c[nH]c3ccc(Br)cc13)Cc1cc(Br)ccc1N2` (stereo not given), the growth was 55.3%. The result for `COc1ccccc1NCc1cccn1Cc1ccc(F)cc1` reads 103%; that for `CCN1CCN(Cc2ccc(C(=O)Nc3ccc(C)c(Oc4ccc(-c5[nH]nc6ncnc(N)c56)cc4)c3)cc2C(F)(F)F)CC1`, 96.7%; that for `C=C1CC[C@@H]2[C@](C)(CO)[C@H](O)CC[C@@]2(C)[C@@H]1C/C(O)=C1\CCOC1=O`, 98.5%. The result for `NC(N)=Nc1ccc(Oc2cccc(Nc3cccc(C(F)(F)F)c3)c2)cn1` reads 45.4%; that for `O=c1[nH]c(Sc2sc3ccc(Cl)cc3c2CBr)nc(=S)[nH]1`, 41.2%; that for `CCn1c(SCC(=O)Nc2cccc(C(=O)/C=C/c3ccc(C)cc3)c2)nc2ccccc2c1=O`, 90.9%. Turning to `CS(=O)(=O)Nc1cc(-c2ccc3ncc(C#N)c(NCc4ccccc4)c3c2)cnc1Cl`, the growth was 7.32% (active). Next, `CCCCCc1ccc(S(=O)(=O)Nc2cccc(-c3csc(NCCN4CCN(C)CC4)n3)c2)cc1`: 94.2%. Next, `Nc1nc(N)c2c(n1)NC(c1ccc(C(F)(F)F)cc1)CC(c1ccc(Nc3nc(NCCO)nc(N4CCOCC4)n3)cc1)=N2` (stereo not given): 60.2%; `COc1cc(OC)cc(C(=O)Nc2sc3c(c2C(N)=O)CCC(=O)C3)c1`: 42.1%. `CCCCCc1ccc(S(=O)(=O)Nc2cccc(-c3csc(NC(=O)CN4CCN(C)CC4)n3)c2)cc1`: the growth is 95.9%. The result for `O=C(CSc1nnc(-c2ccc(Cl)cc2)n1-c1ccccc1)Nc1ccc(Br)cc1` reads -27.5% (active); that for `COc1ccc(C(=O)c2c(N)c(C#N)cn2-c2ccccc2OC)cc1`, 55.9%. The result for `COc1c(N2CC3CCCNC3C2)c(F)cc2c(=O)c(C(=O)N/N=C/c3ccc(Br)cc3)cn(C3CC3)c12` (stereo not given) reads 90.3%.

As for `COC(=O)c1[nH]nc2c1C1(C(=O)c3cccc4cccc1c34)C(C#N)=C(N)O2` (stereo not given), the growth was 92%.
